PubChem BioAssay (NCI)
Compounds without any hit were thinned out: in the full panel of roughly 79,000, 15% have a hit. Active and inactive are the calls of the source. No stated cut-off is given here; in the data, active means growth inhibition above about 70%; inactive means the rest.

Columns and labels:
[1] = NCI Yeast Anticancer Drug Screen. Data for the rad52 strain (AID 147);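 further: 0% = growth of vehicle-treated control cultures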; conditions: S. cerevisiae rad52 mutant growth inhibition, hits give high values
Summary of the method: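 The repair-mutant yeast strain was incubated with compounds, then growth was read and inhibition derived relative to vehicle.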

[2] = NCI Yeast Anticancer Drug Screen. Data for the wt1 strain (AID 149);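 further: 0% = growth of vehicle-treated wt1 cultures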; conditions: S. cerevisiae wt1 strain (SPY 50644) growth inhibition, hits give high values
Summary of the method: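 Using yeast strain wt1, compound-induced growth inhibition was determined against vehicle-treated cultures.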

[3] = NCI Yeast Anticancer Drug Screen. Data for the rad50EPP+ strain (AID 151);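 further: 0% = growth of vehicle-treated control cultures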; conditions: S. cerevisiae rad50 mutant strain, hits give high values
Summary of the method: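 Vehicle-normalised growth inhibition; rad50EPP+ yeast strain, altered in DNA damage repair, compound-treated.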

[4] = NCI Yeast Anticancer Drug Screen. Data for the mgt1 strain (AID 153); conditions: S. cerevisiae mgt1 mutant growth inhibition, hits give high values
Summary of the method: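 Vehicle-normalized growth inhibition is determined in mgt1 yeast, a strain selected for a defined alteration in DNA repair or cell cycle control.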

[5] = NCI Yeast Anticancer Drug Screen. Data for the rad50 strain (AID 155);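 further: 0% = growth of vehicle-only cultures of the same strain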; conditions: S. cerevisiae rad50 strain growth inhibition, hits give high values
Summary of the method: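 Relative growth inhibition (compound vs vehicle) was measured in yeast with a defined repair-gene alteration.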

[6] = NCI Yeast Anticancer Drug Screen. Data for the mec2-1 strain (AID 157); conditions: S. cerevisiae mec2-1 strain, hits give high values
Summary of the method: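 Mutant yeast (mec2-1) grown with compound; growth inhibition relative to vehicle control reported.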

[7] = NCI Yeast Anticancer Drug Screen. Data for the rad14 strain (AID 159);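 further: 0% = growth of vehicle-treated control cultures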; conditions: S. cerevisiae rad14 strain growth inhibition, hits give high values
Summary of the method: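 Screen for anticancer potential: a yeast strain altered in DNA damage repair is grown with compound, and reduced growth is quantified against vehicle controls.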

[8] = NCI Yeast Anticancer Drug Screen. Data for the sgs1 mgt1 strain (AID 161);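 further: 0% = growth of cultures given vehicle only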; conditions: S. cerevisiae sgs1 mgt1 strain, hits give high values
Summary of the method: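 Yeast cells carrying a defined DNA-repair defect were exposed to test compounds. Growth inhibition was measured relative to vehicle-treated controls.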

[9] = NCI Yeast Anticancer Drug Screen. Data for the CLN2oe strain (AID 163);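 further: 0% = growth of vehicle-only control cultures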; conditions: S. cerevisiae CLN2oe strain, hits give high values
Summary of the method: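 Compounds are applied to yeast harbouring a defined cell-cycle control change; reduced growth compared with vehicle-treated controls gives the value.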

[10] = NCI Yeast Anticancer Drug Screen. Data for the cln2 rad14 strain (AID 165);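 further: 0% = growth equal to vehicle treated cultures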; conditions: S. cerevisiae cln2 rad14 strain, hits give high values
Summary of the method: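 Readout is yeast growth inhibition versus vehicle-treated controls, using a strain with cln2 and rad14 alterations exposed to compound.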

[11] = NCI Yeast Anticancer Drug Screen. Data for the bub3 strain (AID 167); conditions: S. cerevisiae bub3 mutant strain, hits give high values
Summary of the method: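 Screening used yeast with an engineered genetic alteration affecting cell cycle control. Compound-exposed cultures were compared with vehicle cultures, and reduced growth was taken as inhibition.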

[12] = NCI Yeast Anticancer Drug Screen. Data for the wt2 strain (AID 169);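 further: 0% = growth of vehicle-treated yeast cultures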; conditions: S. cerevisiae wt2 strain growth inhibition, hits give high values
Summary of the method: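 Against vehicle-treated controls, the growth of yeast exposed to each compound was compared, and the inhibition was recorded.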

[13] = NCI Yeast Anticancer Drug Screen. Data for the mlh1 strain (AID 171);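 further: 0% = growth of vehicle-treated control cultures of the same strain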; conditions: S. cerevisiae mlh1 strain growth inhibition, hits give high values
Summary of the method: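 Measured: yeast growth. Reference: vehicle-treated controls. Organism: strain with a defined alteration affecting DNA damage repair or cell cycle control, treated with compound.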

[14] = NCI Yeast Anticancer Drug Screen. Data for the mlh1 rad18 strain (AID 175); conditions: S. cerevisiae mlh1 rad18 strain growth inhibition, hits give high values
Summary of the method: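 Genetically defined yeast (DNA repair-deficient) exposed to compounds; growth inhibition determined relative to vehicle.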

[15] = NCI Yeast Anticancer Drug Screen. Data for the rad18 strain (AID 177); conditions: S. cerevisiae rad18 mutant growth inhibition, hits give high values
Summary of the method: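 Vehicle-treated cultures served as the baseline for scoring compound-induced growth inhibition in DNA-repair-mutant yeast.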

[16] = at 5.0 µM (retest, dose inferred, filed as 0.5)
[17] = at 50.0 µM (retest, dose inferred, filed as 5.0)

Measured: growth inhibition

CN(C)CCNc1cccc2sc3ccc(O)cc3c(=O)c12
active: [5]; [17] 90% | [5]; at 50.0 µM 87.8%
inactive: [1]; at 1.2 µM 0% | [1]; at 3.7 µM 1% | [1]; at 11.0 µM 10% | [1]; at 33.0 µM 20% | [1]; at 100.0 µM 43% | [2]; at 1.2 µM 1% | [2]; at 3.7 µM 6% | [2]; at 11.0 µM 3% | [2]; at 33.0 µM 4% | [2]; at 100.0 µM 6% | [3]; at 1.2 µM 2% | [3]; at 3.7 µM 11% | [3]; at 11.0 µM 15% | [3]; at 33.0 µM 26% | [3]; at 100.0 µM 33% | [4]; at 1.2 µM -1% | [4]; at 3.7 µM -5% | [4]; at 11.0 µM -3% | [4]; at 33.0 µM 0% | [4]; at 100.0 µM 6% | [5]; at 1.2 µM 4% | [5]; at 3.7 µM 6% | [5]; [16] 14% | [5]; at 11.0 µM 11% | [5]; at 33.0 µM 31% | [5]; at 100.0 µM 47% | [6]; at 1.2 µM 4% | [6]; at 3.7 µM 5% | [6]; [16] -1% | [6]; at 11.0 µM 8% | [6]; at 33.0 µM 9% | [6]; [17] 17% | [6]; at 50.0 µM 18.5% | [6]; at 100.0 µM 7% | [7]; at 1.2 µM -1% | [7]; at 3.7 µM 1% | [7]; at 11.0 µM 5% | [7]; at 33.0 µM 12% | [7]; at 100.0 µM 19% | [8]; [16] 1% | [8]; [17] 7% | [8]; at 50.0 µM 48.1% | [9]; at 1.2 µM -6% | [9]; at 3.7 µM -11% | [9]; at 11.0 µM -8% | [9]; at 33.0 µM -5% | [9]; at 100.0 µM 4% | [10]; [16] 3% | [10]; [17] 26% | [10]; at 50.0 µM 45.5% | [11]; at 1.2 µM 2% | [11]; at 3.7 µM -4% | [11]; [16] 1% | [11]; at 11.0 µM -1% | [11]; at 33.0 µM -2% | [11]; [17] 8% | [11]; at 50.0 µM 36.2% | [11]; at 100.0 µM -4% | [12]; at 1.2 µM 1% | [12]; at 3.7 µM -2% | [12]; at 11.0 µM 0% | [12]; at 33.0 µM 1% | [12]; at 100.0 µM 4% | [13]; at 1.2 µM 1% | [13]; at 3.7 µM 3% | [13]; at 11.0 µM 4% | [13]; at 33.0 µM 4% | [13]; at 100.0 µM 8% | [14]; [16] -3% | [14]; [17] 44% | [14]; at 50.0 µM 66.5% | [15]; at 1.2 µM -2% | [15]; at 3.7 µM -2% | [15]; at 11.0 µM -1% | [15]; at 33.0 µM 1% | [15]; at 100.0 µM 5%
